High-throughput results deposited in PubChem BioAssay by National Center for Advancing Translational Sciences (NCATS).
HT1080 IDH1KD tx: toxicity to HT-1080 IDH1 knockdown cells (counter line). 360,000 tested, 2% active. HT-1080 IDH1 knockdown viability, ATP luminescence, 48 h. AID 686971. Potency, µM (titrated, usually from 46.1 µM), most hits filed as cytotoxic
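IDH1KD HT-1080 cells, 750/well, RPMI + 5% FBS; compound pinned after 2 h settling; 48 h, 37 °C; CellTiter-Glo luminescence; % activity normalised to DMSO and no-cell wells; curves fitted, classed by r2 and efficacy.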
IL1B secr inh: inhibitors of inflammasome signaling (IL-1 beta secretion); 360,000 tested, 4.7% active; THP-1 LPS/ATP IL-1B secretion, AlphaLISA, 16 h; stronger effect = lower value; AID 743279; activity change, % at 57.5 µM; in the data active means activity change below about -50%; inconclusive means mostly about -30% to -49%
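Secreted IL-1B measured by AlphaLISA bead assay after 16 h compound exposure of THP-1 cells; compounds (final up to 57.5 uM) added 1 h before LPS (250 ng/mL) and ATP (1.25 mM) stimulation; lower signal means less secretion.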
DT40 TDP1 CPT: DT40-hTDP1 cell growth loss with CPT; chicken DT40 Tdp1-/-;hTDP1 cells + 20 nM CPT, ATP luminescence, 48 h; Potency, µM (top dose mostly 46.2 µM), actives largely listed as inhibitors; 420,000 tested, 12% active; AID 686979; further: nearly all actives have a fitted effect of over 55% in size
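Cell growth measured by CellTiter-Glo luminescence after a minimum 48 h, 37 C compound exposure with 20 nM CPT in Tdp1-knockout DT40 cells stably expressing hTDP1, seeded 400/well; qHTS titration format.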
ELG1 repair inh: blocks ELG1-dependent DNA repair in HEK293T cells; HEK293T ELG1-luciferase reporter, luminescence, 16 h; DNA damage induced by 5-fluorouridine; Potency, µM (series often up to 46.1 µM), most hits filed as inhibitors; 330,000 tested, 2.3% active; AID 504467; further: nearly all actives have a fitted effect of over 55% in size
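5-Fluorouridine DNA damage + compound/DMSO, 2,000 cells/well, 16 h, 37 °C/5% CO2. ONE-Glo, 30 min RT, luminescence. Readout = decrease in reporter signal.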
HT1080-NT tox: kills 2HG-producing HT-1080-NT fibrosarcoma cells; AID 686970; 360,000 tested, 1.6% active; HT-1080-NT fibrosarcoma viability, CellTiter-Glo ATP luminescence, 48 h; Potency, µM (highest dose often 46.1 µM), most hits filed as cytotoxic;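 further: NT is the 2HG producing partner of a matched IDH1 knockdown line; nearly all actives have a fitted effect of over 55% in size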
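Read-out is CellTiter-Glo luminescence after 10 minutes at room temperature, following 48 hours' compound treatment of HT-1080-NT cells (750 cells/well, RPMI, 5% FBS, 37 degrees C).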
DT40 TDP1 no CPT: qHTS for Inhibitors of human tyrosyl-DNA phosphodiesterase 1 (TDP1): qHTS in cells in absence of CPT | DT40 Tdp1-/- hTDP1 cells, no CPT, ATP luminescence, 48 h | Potency, µM (top dose mostly 46.2 µM), usual class: inhibitors | 420,000 tested, 15% active | AID 686978, 2013; further: nearly all actives have a fitted effect of over 55% in size
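Seeded 400 DT40-hTDP1 cells/well (vehicle DMSO, no 20 nM CPT); pinned compounds; ≥48 hr at 37 °C; CellTiter-Glo luminescence as viability measure.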
A number is an active result; n = inactive; u = inconclusive; x = no result shown; [ ] = another dose, or the depositor's remark. An excerpt weighted towards active compounds, which were near 19% of everything screened. Unless noted, the call rests on the fitted dose curve; in most records, active means well fitted curve in the direction sought with a large enough effect; inconclusive means small, poorly fitted or top-dose-only effect, or another doubt; inactive means no such curve, though single readings can be large; an effect the other way counts as inactive or inconclusive.

SMILES	HT1080 IDH1KD tx	IL1B secr inh	DT40 TDP1 CPT	ELG1 repair inh	HT1080-NT tox	DT40 TDP1 no CPT
CC(O)C(=O)N/N=C/c1cccc2ccccc12 (configuration not stated)	n	n	n	u	n	u
Cc1ccccc1OCC(=O)Nc1ccccc1N1CCOCC1	n	n	n	u	n	10µM
Cc1ccc(Cn2c(=O)n(Cc3ccccc3Cl)c(=O)c3cccnc32)cc1	x	x	n	x	x	u
O=C(CN1C(=O)S/C(=C\c2ccc(F)cc2)C1=O)NC1C=CS(=O)(=O)C1 (configuration not stated)	n	n	n	u	n	n
O=C(c1ccoc1)N1CCN(c2cc(-c3ccccc3)nc3cc(-c4ccccc4)nn23)CC1	u	n	18µM	x	n	16µM
C/C(CC(=O)Nc1ccc([N+](=O)[O-])cc1)=N\NC(=O)c1ccccc1O	n	n	n	n	n	n
OC(COc1cccc2ccccc12)CN1CCN(c2ccc(Cl)cc2)CC1 (configuration not stated)	n	n	u	n	n	23µM
O=C(CCNC(=O)c1ccccc1Cl)Nc1nc(-c2ccc(F)cc2)cs1	n	-69	u	u	n	u
COc1ccc(-c2oc3ccccc3c(=O)c2OC(C)=O)cc1	u	n	23µM	n	u	16µM
C=C1C=C(C(F)F)n2ncc(C(=O)NCc3ccccc3OC)c2N1	x	x	10µM	x	x	u
COc1cc(/C=N/NC(=O)c2ccc(-c3ccccc3)cc2)cc(OC)c1OC	n	n	21µM	16µM	n	u
COc1ccc(CCNc2ncnc3c2c(-c2ccccc2)cn3-c2ccc(F)cc2)cc1OC	x	x	15µM	x	x	15µM
CC(=O)N1CCCc2cc(S(=O)(=O)N3CCN(c4ccccc4F)CC3)ccc21	x	x	20.6µM	x	x	20.6µM
Cc1nc(NCc2ccco2)c2c(C)c(C)sc2n1	2.8µM	-77	2.1µM	9.2µM	5.6µM	1.8µM
CCS(=O)(=O)c1oc(-c2ccc(F)cc2)nc1S(=O)(=O)c1ccccc1	x	x	0.26µM	x	x	0.58µM
CC(NC(=O)CCc1nnc(CCCc2ccccc2)o1)c1ccccc1 (configuration not stated)	n	n	n	u	n	n
CCOC(=O)C1OC1(c1ccccc1)c1ccccc1 (configuration not stated)	n	n	u	x	n	u
CCCOc1ccc(C(=O)N2CCN(Cc3ccc4c(c3)OCO4)CC2)cc1	n	u	n	n	n	n
COC1=CC(=O)OC(c2cccc([N+](=O)[O-])c2)C1 (configuration not stated)	n	n	n	x	n	n
CCC/C(=C1/c2ccccc2C(=O)N1c1ccccc1)c1ccc2c(c1)OCO2	n	n	u	n	n	u
CC(NC(=O)C1CCN(C(=O)Nc2ccccc2)CC1)c1ccccc1 (configuration not stated)	n	n	n	n	n	n
Cc1nccn1CC(=O)c1ccccc1	n	n	n	x	n	n
Cc1cccc(OCC(=O)Nc2ccc(N3CCN(C(=O)c4ccco4)CC3)cc2)c1C	n	n	u	n	n	u
CN(C)c1ccc(-c2ccnc3c2CC(C)(C(=O)NCc2cccc(Cl)c2)O3)cc1 (configuration not stated)	u	u	23µM	x	u	21µM
O=C(CCNc1ccc(Br)cc1)c1cccc([N+](=O)[O-])c1	u	n	14.6µM	n	23.1µM	18.4µM
SMILES	HT1080 IDH1KD tx	IL1B secr inh	DT40 TDP1 CPT	ELG1 repair inh	HT1080-NT tox	DT40 TDP1 no CPT
CC1(C(=O)Nc2ccccc2)Cc2c(-c3cccc(C(F)(F)F)c3)ccnc2O1 (configuration not stated)	n	u	u	x	n	u
Cn1cnc2ccc([N+](=O)[O-])cc2c1=O	n	n	n	n	n	n
Cc1ccccc1NC(=O)Cc1nc(COC(=O)c2ccc(NC(N)=O)cc2)cs1	n	n	u	u	n	u
Cc1ccccc1CN1CCC(CNc2ncnc3onc(-c4ccc(Cl)cc4)c23)CC1	x	x	u	x	x	16µM
Cn1cc(S(=O)(=O)N2CCCCC2)cc1C(=O)NCc1ccc(Cl)cc1	x	x	18µM	x	x	u
CC(C)CC(=O)NC(NC(=S)Nc1ccccc1)C(Cl)(Cl)Cl (configuration not stated)	u	-77	u	n	n	u
CN1CCN(Cc2nc(N)nc(Nc3ccc4c(c3)OCCO4)n2)CC1	n	n	n	u	n	n
O=C(C[C@H]1C[C@H](C(=O)N2CCOCC2)[C@@]2(CCC3CCCC3)c3[nH]c4ccc(Cl)cc4c3CCN2C1=O)NCCN1CCOCC1	n	n	u	n	n	u
Cc1cc(C)c(C#N)c(SCCS(=O)(=O)c2ccc(C(C)(C)C)cc2)n1	n	n	13µM	n	n	20.6µM
Cc1cc(C)cc(C(=O)Nc2nc3ccccc3[nH]2)c1	n	n	u	u	n	23.1µM
COc1ccc(-c2cc(C(=O)Nc3cc(OC)c(OC)c(OC)c3)no2)cc1	n	n	u	n	n	n
CCc1nn2c(=O)cc(COC(=O)c3ccco3)nc2s1	x	x	n	x	x	n
O=C(COc1ccccc1Cl)Nc1ccccc1C(=O)N1CCCCC1	n	n	u	u	n	16µM
N#Cc1ccc(CSc2nnc(COc3ccccc3)n2-c2ccccc2)cc1	n	n	u	u	n[9.24 µM]	u
COc1ccc(/C=N\Nc2ccccn2)c(OC)c1	n	n	n	u	n	n
COc1ccc(-c2nnc3sc(CCN4C(=O)c5ccccc5C4=O)nn23)cc1	n	n	n	n	n	u
Cc1cccn2c(=O)c(C(=O)N3CCN(c4ccccc4)CC3)cnc12	x	x	n	x	x	n
C=CCn1c(=O)c(C(=O)NCc2ccc3c(c2)OCO3)c(O)c2cc(OC)c(OC)cc21	n	n	u	n	n	18µM
CCOC(=O)CNC(=O)CSc1ncnc2c1cnn2-c1ccc(Cl)cc1	n	n	n	n	n	n
